Bioassay records deposited in PubChem BioAssay by The Scripps Research Institute Molecular Screening Center.
Shown are actives, neighbours in structure and some others; about 4.8% of the full set was active somewhere.
DAX1 inh-1 – inhibitors of human orphan nuclear receptor DAX1 (NR0B1) | P51843 | HEK293 Gal4-DAX1 luciferase reporter, luminescence | inhibition, % at 6.75 µM | 340,000 tested, 0.99% active | AID 504766;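 active = inhibition above the mean over all tested compounds plus 3 SD, cut at about 4.2% in these data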;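 also: 0% = DAX1-transfected cells with DMSO and 100% = empty-vector control cells with DMSO; inhibition shows as a rise in luminescence from relieved DAX1 repression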
Target sequence (P51843 207-470 limits assumed): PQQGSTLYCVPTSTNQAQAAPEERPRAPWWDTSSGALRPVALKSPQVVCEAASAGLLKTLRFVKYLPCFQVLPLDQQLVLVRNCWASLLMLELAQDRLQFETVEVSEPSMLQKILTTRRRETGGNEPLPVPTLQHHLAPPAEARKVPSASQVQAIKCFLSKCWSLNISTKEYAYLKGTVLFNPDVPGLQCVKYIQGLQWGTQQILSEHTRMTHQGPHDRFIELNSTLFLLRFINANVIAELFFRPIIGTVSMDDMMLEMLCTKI
SMARCA2 act – increases SMARCA2 function in MMTV reporter cells. MG213 cells, MMTV-luciferase reporter, dexamethasone, overnight. activation, % at 9.1 µM. 370,000 tested, 1% active. AID 652017; in the data active = activation above about 7.8%;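 also: 0% = vehicle wells and 100% = reference activator wells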
hgDAF12 agonist – hgDAF-12 agonism, primary luciferase screen; 370,000 tested, 1.8% active; AID 687014; activation, % at 6.8 µM; HEK293 GAL4-hgDAF12 UAS-luciferase reporter, agonist luminescence; normalized to butyrate control;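 active = activation above a cutoff set at the mean of all screened compounds plus 3 SD, cut at about 10% in these data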;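 also: 0% = DMSO wells and 100% = sodium butyrate wells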
DAX1 inh-2 – inhibitors of DAX1 repression of SF-1 activated StAR promoter; 370,000 tested, 1.1% active; HEK293T StAR-luciferase reporter, SF-1/DAX-1 repression relief; inhibition, % at 6.8 µM; AID 652010;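 active = inhibition above the mean over all tested compounds plus 3 SD, cut at about 3.6% in these data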;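 also: 0% = DAX-1 cells with DMSO and 100% = cells lacking DAX-1 with DMSO; higher inhibition means more luminescence from relief of DAX-1 repression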
ssDAF-12 act – S. stercoralis DAF-12 activation, primary screen | activation, % at 6.8 µM | HEK293 ssDAF-12/GRIP1 lit1-tk-luc reporter, luminescence; % of 3 µM dafachronic acid response | 370,000 tested, 1% active;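 active = activation above the mean over all tested compounds plus 3 SD, cut at about 0.9% in these data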;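 also: 0% = DMSO-only wells and 100% = 3 µM delta7-dafachronic acid wells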
hcDAF12 agonist – H. contortus DAF-12 activation, primary screen; HEK293 hcDAF-12 lit1-tk-luc reporter, luminescence; 0% DMSO, 100% Δ7-dafachronic acid; activation, % at 6.8 µM; 370,000 tested, 1.4% active; AID 652067;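 active = activation above the mean of all tested compounds plus 3 SD, cut at about 5.5% in these data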;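 also: 100% = response to 3 µM Δ7-dafachronic acid high control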
The depositor's hits bear a star; . = not tested or not shown.

SMILES	DAX1 inh-1	SMARCA2 act	hgDAF12 agonist	DAX1 inh-2	ssDAF-12 act	hcDAF12 agonist
Cc1cc(C)n(-c2ccc(C(=O)OCC(=O)Nc3cc(Cl)ccc3[N+](=O)[O-])cc2)n1	-1	-2	2	0	1.2*	5
CCc1ccc(OCC(=O)N(C)C)c(Br)c1	5.5*	-1	1	0	-1	-2
Nc1nc(N)nc(-c2cc(F)ccc2O)n1	-1	7.9*	3	-1	-1	-3
O=C(Nc1scc(-c2ccc(F)cc2)c1C(=O)O)c1ccco1	0	-3	4	2	-1	1
Cc1cc(C(=O)CSc2nc3ccccc3[nH]2)c(C)n1C	1	5	11*	3.7*	1.1*	6
COc1ccccc1C(=O)NCc1nnc(SCC(=O)Nc2nccs2)n1C	8.3*	2	-1	0	-1	3
O=C1NC[C@H](CCCCN2C[C@H](Cc3ccccc3)N(CCC3CCCCC3)C(=O)C2=O)N(CCc2ccccc2)C1=O	.	-5	-1	0	0	-2
CN(c1ccccc1)S(=O)(=O)c1cc(C(=O)OCC(=O)c2c(N)n(C)c(=O)n(C)c2=O)ccc1Cl	-1	-2	0	0	-2	0
COCCn1c(C)cc(C(=O)CSc2nc3ccccc3c(=O)[nH]2)c1C	6.5*	7	7	2	0	3
O=C(Cc1ccc(S(=O)(=O)N2CCOCC2)s1)N1CCN(S(=O)(=O)c2ccccc2[N+](=O)[O-])CC1	0	-3	0	-2	-1	0
COc1ccc(CNC(=O)[C@@H](Cc2ccccc2)NC(=O)CC[C@H]2O[C@@H](n3ccc(=O)[nH]c3=O)[C@H](O)[C@@H]2O)cc1	.	-2	-2	1	-1	0
O=C(O)CCC(=O)Nc1nc2nccc(-c3ccccc3)n2n1	4.8*	0	0	0	-1	1
Cc1ccc(OCc2cc(C(=O)N(C)CCc3nc4ccccc4[nH]3)no2)cc1C	0	-1	5	0	-1	-1
Cc1ccccc1NC(=O)CSc1nnc(-c2ccccn2)o1	1	1	2	0	-1	1
CN(C)c1ccc(/C=N/Nc2cccc(C(=O)O)c2)cc1	-3	5	12*	1	0	5
COc1ccc(-c2cc3ccc(OCC(N)=O)cc3oc2=O)cc1OC	0	0	2	0	-1	2
COc1ccccc1N1C(=O)S/C(=C\c2cccs2)C1=O	-1	1	4	0	1.0*	5
COc1ccc(C(=O)COC(=O)c2cccnc2Cl)c(OC)c1	2	4	13*	1	-1	0
COc1ccc(Cl)cc1NC(=O)Nc1ccc(Br)cn1	0	0	3	0	1	6.0*
O=C(CN1CCCCC1CO)c1ccc(OC(F)F)cc1 (stereo not drawn)	4.5*	-1	0	0	-2	-1
C=CCN(CC=C)C(=S)NC(=O)/C=C/c1ccc(OC)cc1	-1	-2	0	0	1.4*	0
COC(=O)c1ccc(N=NN2CCCCCC2)cc1	2	5	10	3	0	0
NC(=O)CSc1nnc(-c2ccc3c(c2)OCO3)o1	.	3	13*	3	2.8*	3
COc1ccc(-n2c(C)cc(C(=O)CN3CCC(C)CC3)c2C)cc1	2	2	5	0	-2	0
COc1ccc2nc(NC(=O)CCNC(=O)c3ccco3)sc2c1	1	7	8	2	-1	5
SMILES	DAX1 inh-1	SMARCA2 act	hgDAF12 agonist	DAX1 inh-2	ssDAF-12 act	hcDAF12 agonist
O=C1Nc2ccccc2N(O)N1c1ccc(S(=O)(=O)Nc2ccccn2)cc1	1	0	3	1	0.9*	3
CCOC(=O)c1c[nH]n2c(=S)ncnc12	1	-2	1	0	-1	-1
Cn1cnc(CCNC(=O)C[C@H]2CC[C@@H]3[C@H](COC[C@H](O)CN3C(=O)C3CCCC3)O2)c1	.	-1	1	1	-1	2
CCCCCC(=O)Nc1cccc(S(=O)(=O)NC2=NCCC2)c1	0	-4	-1	3	-1	1
CCOC(=O)c1cccc(NC(=O)c2ccccc2C)c1	-1	3	11*	0	-2	1
O=C(NC1CCCCC1)C(C1CC1)n1c(=O)c(-c2ccco2)nc2ccccc21 (stereo not drawn)	.	-4	-3	0	1.9*	0
